# Laboratory results taken from the supplement of paper PMC9925115.
# Where “and” joins values, the source holds several entries; their conditions need not be identical. Equal values may be shown once. Where a name gives a salt, the structure may show the parent alone.
# System: FLX1 + dox-induced PRKAR1A G325D
# Test: difference in log2 fold change of viability vs plate median (dox-induced PRKAR1A G325D minus uninduced); higher = compound less effective when PKA is inhibited
# Conditions: concentration: not stated (2 or 5 uM); 5 days
# Method: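 For each plate a log2 fold change vs the plate median was derived, and the values without dox were subtracted from those with dox, averaged over three biological replicates.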
row,Structure (SMILES),difference in log2 fold change of viability
1,CC(C)n1nc(-c2ccc3oc(N)nc3c2)c2c(N)ncnc21,-0.0452
2,O=c1ncn2nc(Sc3ccc(F)cc3F)ccc2c1-c1c(Cl)cccc1Cl,2.06
3,CS(=O)(=O)c1cccc(CNc2nc(Nc3ccc4c(c3)CCC(=O)N4)ncc2C(F)(F)F)c1,-0.0481
4,CCc1cccc(CC)c1NC(=O)N1Cc2[nH]nc(NC(=O)c3ccc(N4CCN(C)CC4)cc3)c2C1,0.41
5,O=C(Nc1ccc(OC(F)(F)F)cc1)c1sccc1NCc1ccnc2ccccc12,0.386
6,CCCCCCCCc1ccc(CCC(N)(CO)CO)cc1 [Fingolimod (FTY720) HCl],0.301
7,NC(=O)Nc1cc(-c2cccc(F)c2)sc1C(=O)N[C@H]1CCCNC1,-0.12
8,Nc1ccc(-c2ccc3ncc4ccc(=O)n(-c5cccc(C(F)(F)F)c5)c4c3c2)cn1 [Torin 2],0.605
9,Cc1[nH]c(/C=C2\C(=O)Nc3ccc(S(=O)(=O)N(C)c4cccc(Cl)c4)cc32)c(C)c1C(=O)N1CCN(C)CC1,0.163
10,Oc1c2ccccc2c2c3c(cccc13)N=N2,0.149
11,Cc1cc2c(F)c(Oc3ncnn4cc(OC[C@@H](C)O)c(C)c34)ccc2[nH]1,0.515
12,CN(c1ncccc1CNc1nc(Nc2ccc3c(c2)CC(=O)N3)ncc1C(F)(F)F)S(C)(=O)=O,0.235 and 0.428
13,CC(C)n1nc(-c2cc3cc(O)ccc3[nH]2)c2c(N)ncnc21 [Torkinib (PP242)],0.611
14,CNC(=O)c1cc(COc2nnc(Nc3ccc(Cl)cc3)c3ccoc23)ccn1 [Telatinib],0.0582
15,O=C1NC(=O)[C@@H](c2cn3c4c(cccc24)CCC3)[C@@H]1c1c[nH]c2ccccc12 [Tivantinib (ARQ 197)],0.768
16,CC(C)(C)c1cc(/C=C(\C#N)C(N)=S)cc(C(C)(C)C)c1O [Tyrphostin AG 879],0.264
17,CC(C)c1cnn2c(NCc3ccccc3)cc(NCCCCCCN)nc12,-0.0617
18,C[C@@H]1COC(Nc2ccc3ncnc(Nc4ccc(OCc5nccs5)c(Cl)c4)c3c2)=N1 [Varlitinib],-0.557
19,Cc1[nH]c(/C=C2\C(=O)Nc3ccc(S(=O)(=O)Cc4c(Cl)cccc4Cl)cc32)c(C)c1C(=O)N1CCC[C@@H]1CN1CCCC1,-0.266
20,COc1ccc(-c2ccc3c(N4CCOCC4)nc(N4C[C@@H](C)O[C@@H](C)C4)nc3n2)cc1CO,0.463

row,Structure (SMILES),difference in log2 fold change of viability
1,O=C(O)[C@]1(Cc2cccc(Nc3nccs3)n2)CC[C@@H](Oc2cccc(Cl)c2F)CC1,-0.795
2,COc1cc(Nc2c(C#N)cnc3cc(OCCCN4CCN(C)CC4)c(OC)cc23)c(Cl)cc1Cl [Bosutinib (SKI-606)],-0.235
3,Cc1cc(C)c(/C=C2\C(=O)Nc3ccccc32)[nH]1 [Semaxanib (SU5416)],0.256
4,CCOc1ccn(-c2ccc(F)cc2)c(=O)c1C(=O)Nc1ccc(Oc2ccnc(N)c2Cl)c(F)c1,0.114
5,Cc1ccc(-n2nc(C(C)(C)C)cc2NC(=O)Nc2ccc(OCCN3CCOCC3)c3ccccc23)cc1 [Doramapimod (BIRB 796)],0.496
6,Cc1ccc(NC(=O)c2cccc(C(C)(C)C#N)c2)cc1Nc1ccc2ncn(C)c(=O)c2c1,0.173
7,C=CC(=O)Nc1ccc2ncnc(Nc3cccc(Br)c3)c2c1,-0.936
8,N#C/C(=C\c1ccc(O)c(O)c1)C(=O)NCc1ccccc1 [AG-490 (Tyrphostin B42)],-0.0065
9,NC(=O)c1ccc(N(C(N)=O)c2c(F)cccc2F)nc1-c1ccc(F)cc1F,0.256
10,CC(C)(C)c1ccc(S(=O)(=O)/C=C/C#N)cc1,0.145
11,CC(=O)Nc1nc(C)c(-c2ccc(Cl)c(S(=O)(=O)NCCO)c2)s1,1.62
12,O=C1Nc2ccccc2/C1=C1/Nc2ccccc2C1=O [Indirubin],0.211
13,Cc1nc(Nc2cnn(C3CCNCC3)c2)nc2c1N(C)C(=O)c1cc3ccccc3cc1N2C,-0.568
14,Nc1ccc(C(=O)Nc2cccc(-c3nc(N4CCOCC4)c4oc5ncccc5c4n3)c2)cn1,0.262
15,C[C@@H](N)[C@H]1CC[C@H](C(=O)Nc2ccncc2)CC1,0.511
16,COc1ccc(-c2nc(N3CCOCC3)c3sc(CN(C)c4ncc(C(=O)NO)cn4)cc3n2)cn1,0.159
17,CCc1cncnc1N1CCN(Cc2nc3ccc(C(F)(F)F)cc3[nH]2)CC1,-1.55
18,C=CC(=O)N1CCC[C@@H](n2nc(-c3ccc(Oc4ccccc4)cc3)c3c(N)ncnc32)C1,-2.14
19,CO[C@H]1C[C@@H]2CC[C@@H](C)[C@@](O)(O2)C(=O)C(=O)N2CCCC[C@H]2C(=O)O[C@H]([C@H](C)C[C@@H]2CC[C@@H](O)[C@H](OC)C2)CC(=O)[C@H](C)/C=C(\C)[C@@H](O)[C@@H](OC)C(=O)[C@H](C)C[C@H](C)/C=C/C=C/C=C/1C [Rapamycin (Sirolimus)],-0.339
20,O=C(NCc1ccccc1)c1csc(Nc2ccncn2)n1 [Thiazovivin],0.59
